The list shows a part of the results. Records with an inconclusive call do not appear. Calls of active or inactive are those of the source. The call rests on the fitted dose curve; in most records, active means well fitted curve in the direction sought with a large enough effect; inconclusive means small, poorly fitted or top-dose-only effect, or effect the other way, or another doubt; inactive means no such curve, though single readings can be large or run the other way.
These compounds were tested against Thyrotropin-releasing hormone receptor (Homo sapiens) (UniProt P34981) (assay: qHTS for Small Molecule Agonists and Allosteric Enhancers of Human TRH Receptor: Confirmation Screen for Enhancers). Conditions: TRH receptor cell assay, enhancer confirmation qHTS; series mostly up to 46.1 µM.
Thyrotropin-releasing hormone receptor (Homo sapiens), sequence (P34981 whole entry, looked up): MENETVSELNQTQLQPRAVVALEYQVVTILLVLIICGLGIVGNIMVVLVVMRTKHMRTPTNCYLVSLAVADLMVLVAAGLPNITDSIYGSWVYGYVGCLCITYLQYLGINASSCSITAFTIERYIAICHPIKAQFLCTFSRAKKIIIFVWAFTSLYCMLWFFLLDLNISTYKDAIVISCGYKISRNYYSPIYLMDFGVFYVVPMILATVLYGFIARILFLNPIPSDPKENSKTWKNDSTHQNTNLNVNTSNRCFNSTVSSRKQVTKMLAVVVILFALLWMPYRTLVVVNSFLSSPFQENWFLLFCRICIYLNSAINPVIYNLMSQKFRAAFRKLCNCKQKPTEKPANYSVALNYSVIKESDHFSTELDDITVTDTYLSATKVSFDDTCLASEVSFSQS
Excerpt: NIH Chemical Genomics Center [NCGC]
NIH Molecular Libraries Probe Centers Network [MLPCN]
Assay Submitter (PI): Marvin Gershengorn
This project aims to identify small drug-like molecules that activate (agonists) the thyrotropin releasing hormone (TRH) receptor (TRHR) or enhance its TRH-stimulated activity (allosteric enhancers). TRHR, a drug-accessible cell surface receptor expressed in specific brain regions, and its ligand TRH have been implicated in several central nervous system disorders, including depression and anxiety. Small molecule TRHR agonists or allosteric enhancers that are metabolically stable and able to cross the blood-brain barrier might serve as probes to elucidate the roles of brain TRH receptors in animal models, and might be valuable as lead compounds for the development of drugs to treat patients with central nervous system disorders.
Upon TRHR-Gq activation in TRHR cells, intracellular calcium is released from stores in the endoplasmic reticulum. […] This primary screen measures compound-induced enhancement of an EC20 stimulation of the receptor by its native ligand.
For the HTS assay freshly prepared cells are plated at a density of 2000/well in 3 ul of complete DMEM medium containing 10% serum in 1536-well plates and cultured over night at 37 C in a humidified incubator with 5% CO2. The next day, 2 ul of a no wash calcium dye (ABD Bioquest) was added to the cells and plates were incubated at room temperature for 1 hour. For the assay, assay plates were loaded into the FDSS kinetic plate reader. A 10 cycle (1 second/cycle) baseline measurement is taken and then the FDSS online 1536 pintool delivers 23 nl of compound library (as well as TRH controls) to the plate. The plate is measured for kinetically at 1 cycle/sec for 180 seconds and is considered to be the agonist portion of the assay (eg, compounds which activate a positive calcium response during this portion are flagged as potential agonists). Following the 180 second read, 1 ul of either an EC20 (positive modulation assay) is delivered by an onboard pipette head. Measurements are taken kinetically for an additional 180 seconds.
TRHR FDSS Screening Protocol
1. Reagent, 3 uL 2000 cells/well 1536 TC treated Black plate in media containing 10% FCS
2. Time, 18 hours, 33.5C 5% CO2 (cells grown at 37C)
3. Reagent, 2 uL ABD fluo-8 Ca dye
4. Time, 30 min-1.5hrs hours, Room temp (6 plates/batch)
5. Detector, EX 480/EM 530C, FDSS 10 cycles baseline (1sec/cycle)
6. Compound, 23 nL of stock solution from library
7. Detector, EX 480/EM 530C, FDSS 230 cycles (1sec/cycle) Agonist mode
8. Compound, 1 ul EC20 of TRH made up in HEPES HBSS, 10 nM final
9. Detector, EX 480/EM 530C, FDSS 100 cycles (1sec/cycle) Potentiator mode

outcome, inactive:
COc1ccc(Cl)cc1NC(=O)CN(C)Cc1ccc(OC)c(OC)c1
CC(C)c1nnc(NC(=O)CCC(=O)N2CCN(c3cccc(Cl)c3)CC2)s1
COC(=O)c1cc(N2CCNCC2)nc2ccccc12

From PubChem BioAssay AID493076 (National Center for Advancing Translational Sciences (NCATS), 2011)
